Test system: Plasmodium falciparum NF54
Assay: growth inhibition relative to untreated control; higher = more inhibition
Conditions: 72 h
In short: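 Two media were used: minimal RPMI, and minimal RPMI carrying the chorismate end-products folate, pABA, pHBA, tyrosine, phenylalanine and tryptophan at 2.2 μM, 7.3 μM, 7.3 μM, 111 μM and 90 μM for the first five. In these media, P. falciparum NF54 ring stages (1% hematocrit, 1% parasitemia, 100 μL/well) were exposed in dark 96-well half-area plates to a single 5 μM or 1 μM test-compound dose for 72 h at 37 °C. Growth inhibition was then assessed with SYBR Green against untreated wells, subtracting background from uninfected erythrocytes.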

[1] = 1 µM, MM + chorismate end-products (CM screening medium)
[2] = 5 µM, MM + chorismate end-products (CM screening medium)

Compound	growth inhibition [1] [%]	growth inhibition (1 µM, minimal medium (MM)) [%]	growth inhibition [2] [%]	growth inhibition (5 µM, minimal medium (MM)) [%]
CCOC(=O)c1noc(N)c1-c1ccccc1	59.8	12.2	44.4	0.705
NC(=O)c1cc(Br)ccc1OCCOc1ccccc1	14.5	< 0	28.6	< 0
CC(C)(C)n1nc(-c2ccccc2)c2c(N)ncnc21	20.8	20.3	38.5	< 0
CC(C)NCC(=O)Nc1cccc(C(=O)Nc2cccc(C(F)(F)F)c2)c1	72.4	83.1	89.3	97.4
c1csc(-c2cnc3sc(NCC4CCOCC4)nn23)c1	60.9	68.8	> 100	95
Cc1ccc(S(=O)(=O)n2cc(-c3ccnc(N)c3)c3cc(Br)cnc32)cc1	95.2	> 100	97.8	95.2
Cc1cc(NCC(C)C)c2[nH]nc(-c3ccccc3)c2n1	89.6	94.3	99.7	87.9
CNc1snc(C)c1C(=O)NCCOc1ccc(OC)cc1	42.3	< 0	42.9	34.9
Brc1c(-c2ccc3c(c2)OCO3)nc2ncccn12	< 0	< 0	29.5	< 0
c1ccc2c(c1)CN(CC1CC1)CC1(CCN(Cc3c[nH]c4cnccc34)CC1)O2	99	97.8	93.1	87.4
COc1ccccc1C(C)NCC(=O)Nc1cc(C(F)(F)F)ccc1Cl (stereo not given)	86.1	85.5	88.6	88
CS(=O)(=O)Cc1nc2ccccc2oc1=O	< 0	< 0	< 0	< 0
CCN(CC)S(=O)(=O)c1ccc(Cl)c(C(=O)Nc2ccc3nc(C)sc3c2)c1	98.3	96.2	91.3	94.1
COc1ccc(CN2CCOc3ccc(C(C)(O)CN(C)C)cc3C2)cc1C (stereo not given)	78.6	75	66.7	21.7
Nc1ncnc2c1c(-c1cnc3ccccc3c1)nn2CC1CCNCC1	22.7	5.9	< 0	16.8
CC1COC2(CCN(c3nc(=O)c4cc(C(F)(F)F)cc([N+](=O)[O-])c4s3)CC2)O1 (stereo not given)	6.95	12.6	14.7	< 0
Cc1cc2nc(NC(=O)C(C)(C)C)nc(Cl)c2n1Cc1ccc(Cl)cc1	35.7	28.8	< 0	< 0
Cc1cc(C)c2cc(C(=O)NC3CCCCCCC3)[nH]c2c1	34.2	0.728	55.4	< 0

Compound	growth inhibition [1] [%]	growth inhibition (1 µM, minimal medium (MM)) [%]	growth inhibition [2] [%]	growth inhibition (5 µM, minimal medium (MM)) [%]
Cc1nn2c(=O)c3c([nH]c2c1-c1ccc(Cl)cc1)CCCC3	< 0	22.1	7.72	16.2
Nc1ncc(-c2cn[nH]c2)cc1-c1nc2cc(Cl)cnc2[nH]1	97	97	> 100	94.3
O=C(NC1CC1)c1ccc(N2CCC(Cc3ccccc3)CC2)nc1	95.5	91.8	95.7	92.1
COc1ccc(OC)c(NCc2ccc3nc(N)nc(N)c3c2Cl)c1	99.9	> 100	96.1	94.2
COc1ccc(-c2nn(C(C)C)c3ncnc(N)c23)cc1OC	86.7	81.7	97.3	90.9
COc1cccc(OCC(=O)c2ccc(Br)cc2)c1	< 0	< 0	< 0	< 0
CCNC(=O)C(C)Nc1nc(-c2cccnc2)nc2sc(C)c(C)c12 (stereo not given)	5.05	< 0	16.8	31.6
Clc1ccc(CN2CCN(C3=NCCN3)CC2)cc1Cl	< 0	< 0	48.8	10
Cc1ccc(S(=O)(=O)Nc2ccc(CN3CCN(C(=O)c4cccc(C#N)c4)CC3)cc2)cc1	5.22	5.35	42.7	< 0
O=C(NC1CCCCC1)N1CCN(Cc2ccc3c(c2)OCO3)CC1	< 0	< 0	< 0	< 0
FC(F)(F)c1cccc(-c2nc3c(NCc4ccncc4)nccc3[nH]2)c1	99.9	> 100	95.4	96
Clc1cccc(C(c2ccc(CN3CCNCC3)cc2)n2ccnc2)c1 (stereo not given)	93.2	> 100	93.5	91.5
CNc1nnc(Sc2cnn(-c3ccccc3)c(=O)c2Cl)s1	27	16.6	79.8	62.1
COc1ccc2nc(C)cc(OCC(=O)NCc3ccccc3)c2c1	25.1	2.13	21.9	2.43
O=C(NCc1ccoc1)N1CCN(Cc2ccc3c(c2)OCO3)CC1	< 0	6.98	< 0	< 0
O=C(Nc1nc(-c2ccccn2)cs1)C1CC1c1ccccc1F (stereo not given)	16	< 0	54.3	26.1
Cc1ccc(C(=O)Nc2ccc(S(=O)(=O)O)c3cc(S(=O)(=O)O)cc(S(=O)(=O)O)c23)cc1NC(=O)c1cccc(NC(=O)Nc2cccc(C(=O)Nc3cc(C(=O)Nc4ccc(S(=O)(=O)O)c5cc(S(=O)(=O)O)cc(S(=O)(=O)O)c45)ccc3C)c2)c1	< 0	< 0	< 0	12.6
